These results are taken from PubChem BioAssay AID504444 (National Center for Advancing Translational Sciences (NCATS), 2011).

Out of some 360,000 compounds screened, about 7,500 (2.1%) were called active. Where a call stands in place of a potency, no number is given. Not shown: some 20% with an inconclusive outcome. Calls follow the shape of the dose curve; as a rule, active = well fitted inhibition curve with a large enough effect; inconclusive = small, poorly fitted or top-dose-only effect, or effect the other way; inactive = flat fitted curve, though single readings scatter. The full list was thinned out, with actives kept by preference.
Potency is read from the fitted curve at half-maximal effect.

This experiment in a line: Nrf2 qHTS screen for inhibitors. Also: nearly all actives have a fitted effect of over 60% in size. Particulars: A549 ARE-Fluc reporter, luciferase luminescence, 18-24 h; series mostly up to 46 µM. Summed up:
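Two sequential reads on A549 ARE_Fluc cells exposed to compound for 18-24 h: a CellTiter-Fluor fluorescence read for viability, then a luciferase luminescence read for Nrf2/ARE activity.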
Background: Quantitative high-throughput screening tests each substance at several concentrations.
As for `Cc1cc(OCC(=O)Nc2ncn[nH]2)c(C)c(C)c1Br`, the Potency result was “inactive”.
In the case of `COc1cccc(C(=O)Nc2ccc3oc(-c4ccc5ccccc5c4)nc3c2)c1`, the Potency entry is “inactive”.
Same read-out and setting: next, `Cc1ccccc1-c1cc(C(=O)NCC2CC2)n(CC2CC(c3cccnc3)=NO2)n1` (configuration not stated): “inactive”; `N/C(=N\S(=O)(=O)c1cc(C(F)(F)F)cc(C(F)(F)F)c1)c1cccs1`: 20.6 µM (active); `COc1ccc(Oc2coc3cc(OC(=O)c4cncc(Br)c4)ccc3c2=O)cc1`: “inactive”.
On the same count and under the same terms, as for `O=C(c1ccncc1)N1CCN(S(=O)(=O)c2cc(C(F)(F)F)cc(C(F)(F)F)c2)CC1`, the entry is “inactive”; as for `O=C(Nc1ccc(S(=O)(=O)NCC2CCCO2)cc1)c1ccc(F)cc1` (configuration not stated), 11.6 µM (active); as for `COc1ccc(N2CCN(Cc3nc4c(c(=O)[nH]c(=O)n4C)n3Cc3ccc(Cl)cc3)CC2)cc1`, “inactive”.
On to `CN(C)c1nc(N)nc(CSc2ccccn2)n1`, for which the Potency entry is “inactive”.
The same measure, in the same setting: next, `CN(C)Cc1cn(-c2ccccc2)nc1-c1ccccc1`: “inactive”; `CC(C)Cn1c(=O)c2ccccc2n2c(-c3cccc(Cl)c3)nnc12`: “inactive”; `COc1ccc(S(=O)(=O)N2CCc3ccccc32)cc1C(=O)Nc1cc(S(C)(=O)=O)ccc1Cl`: “inactive”.
Still for that read-out and setting: next, `CCN(c1ccccc1)S(=O)(=O)c1cccc(C(=O)NCc2ccccc2CN2CCOCC2)c1`: “inactive”; `Cc1c(Cl)cccc1-c1ccc(CNCCCSc2nnnn2C)o1`: “inactive”.
Consider `Cc1ccccc1C(=O)Nc1sc2c(c1C(=O)N1CCC(C)CC1)CCCC2`, for which the Potency entry was “inactive”.
Take `COc1cc(/C=C/C(=O)Nc2ccc(OC)c(S(=O)(=O)N3CCOCC3)c2)ccc1OCC#N`: the Potency was 9.2 µM (active).
`CCOC(=O)c1ccc(NC(=O)c2nc[nH]c2C(=O)N[C@@H](CCCCNC(=O)OC(C)(C)C)C(=O)OC(C)(C)C)cc1`: the Potency is 23.1 µM (active).
In the case of `CCCCn1c(SCC(=O)N2CCCC2=O)nc2cc(S(N)(=O)=O)ccc21`, the Potency entry is “inactive”.
With `O=C(NNC(=S)Nc1ccccc1)c1cccc(S(=O)(=O)N2CCOCC2)c1`, the Potency result is “inactive”.
The same measure, in the same setting: next, `O=C(NCc1ccccc1CN1CCCC1)C1CCN(S(=O)(=O)c2ccc(Cl)cc2)CC1`: “inactive”; `COc1cc(CC(=O)Nc2nc(-c3ccc(F)c(F)c3)cs2)cc(OC)c1OC`: 11.6 µM (active); `CCCCn1c(SCC(=O)N2CCC(C(=O)OCC)CC2)nc2cc(S(N)(=O)=O)ccc21`: “inactive”.
For the compound `CC1CCCCN1S(=O)(=O)c1ccc(C(=O)Nc2nnc(-c3cccs3)o2)cc1` (configuration not stated), the Potency is 13 µM (active).
Take `O=S(=O)(Nc1ccccn1)c1ccc(Oc2ccccc2)cc1`: the Potency entry is “inactive”.
Regarding `COc1ccc(C(CNC(=O)c2cccc(S(=O)(=O)Nc3ccc(Br)cc3)c2)N(C)C)cc1` (configuration not stated), the Potency entry was “inactive”.
Consider `COc1cccc(N2CCN(S(=O)(=O)c3cc(Br)cc4c3N(C(=O)C3CC3)CC4)CC2)c1`, for which the activity change, negative = inhibition was -6.76% [at 9.27 µM] (inactive).
Turning to `CC(=O)NC(c1cccs1)c1cc(Br)c2cccnc2c1O` (configuration not stated), the Potency entry was “inactive”.
Same read-out and setting: next, `COc1ccc(CNC(=O)COc2ccccc2C(=O)c2cnn(-c3ccccc3)c2)cc1OC`: “inactive”.
As to `O=C(CCCn1c(SCC(=O)c2ccc(F)cc2)nc2ccccc2c1=O)NCc1ccco1`, the Potency is 25.9 µM (active).
`CC(C)n1ncc2c(C(=O)NCc3ccccc3CN(C)C)cc(C3CC3)nc21`: the Potency result is “inactive”.
With `Cc1ccc(S(=O)(=O)c2nc(-c3cccs3)oc2N2CCCCC2)cc1`, the Potency entry was “inactive”.
The same measure, in the same setting: next, `CC(=NNC(=S)N1CCCCCC1)c1ccccn1`: 1.16 µM (active); `CCOC(=O)Cc1csc(SCC(=O)Nc2ccc(C)cc2F)n1`: “inactive”.
Turning to `Cc1ccc(SCC(=O)N2CCN(c3ccc(F)cc3)CC2)cc1`, the Potency result is “inactive”.
With `Cc1cccc(C)c1NC(=O)COC(=O)c1ccccc1O`, the Potency entry was “inactive”.
Still for that read-out and setting: next, `CCn1cc(C(=O)NCc2ccc(C)cc2)c(=O)c2cc(S(=O)(=O)N3CCc4ccccc4C3)ccc21`: “inactive”; `COc1cc(OC)cc(C(=O)Nc2c(C(=O)Nc3ccc(F)cc3)oc3ccccc23)c1`: “inactive”.
For `CC(C)c1ccc(-c2noc(C3CCCN(S(C)(=O)=O)C3)n2)cc1` (configuration not stated), the Potency entry was “inactive”.
Turning to `CCCS(=O)(=O)N1CCCC(C(=O)N2CCN(c3ccccc3)CC2)C1` (configuration not stated), the Potency entry was “inactive”.
`CC(C)c1ccc(NC(=O)Cn2c3ncccc3c(=O)n2-c2ccccc2)cc1`: the Potency result was “inactive”.
Same read-out and setting: next, `FC(F)(F)c1ccc(-c2cccc3c2C2CC3CCN2Cc2ccccc2)cc1` (configuration not stated): “inactive”; `COc1ccc(OC)c(NC(=O)CN2CCCN(Cc3cc(C)ccc3C)S2(=O)=O)c1`: “inactive”.
The same measure, in the same setting: as for `COc1ccc(CCC(=O)c2ccc(OC)cc2)cc1`, the entry is “inactive”.
As to `CCOC(=O)c1c(-c2ccccc2)oc2ccc(OCC(N)=O)cc12`, the Potency entry is “inactive”.
On the same count and under the same terms, next, `CCCn1nnnc1NC(=O)COc1ccc(Cl)cc1C`: 13 µM (active).
On the same count and under the same terms, next, `Cc1ccc(OCC(=O)NCCCNC(=O)c2ccco2)cc1C`: “inactive”; `COc1cccc(C(=O)NC2CCN(C#N)CC2)c1`: “inactive”.
Take `Cc1ccc(C)c(Cn2c(C)c(CNCc3ccc(F)cc3)c(C(=O)O)c2C)c1`: the Potency entry is “inactive”.
As to `CCN(CC)c1ccc(NC(=O)CN2C(=O)c3cccnc3Oc3ccc(Cl)cc32)c(C)c1`, the Potency result is “inactive”.
Consider `CCCN(CCC)CCCNC(=O)Cn1ncc2c3ccccc3n(Cc3ccccc3)c2c1=O`, for which the Potency result is “inactive”.
The same measure, in the same setting: next, `COc1ccc(CCNC(=O)CSc2nnc3ccc(-c4ccncc4)nn23)cc1`: “inactive”; `O=C(N[C@H]1C/C=C\C(c2cccc(F)c2)N(Cc2ccccc2)C(=O)C1)OCC1c2ccccc2-c2ccccc21` (some centres not stated): “inactive”.
The same measure, in the same setting: next, `CC(=O)c1nc2ccccc2n1Cc1ccccc1`: “inactive”; `Cc1ccc(NC(=O)Cn2cnc3c(OCc4ccccc4)ncnc32)cc1C`: “inactive”; `CCN(CC)C(=O)[C@H]1CC(CC(=O)NCc2ccco2)C(=O)N2CCc3c([nH]c4ccccc34)[C@]12C` (some centres not stated): “inactive”.
Still for that read-out and setting: as for `CCCCCc1ccc(-c2ccc(OCC)cc2)nc1`, the figure is 0.366 µM (active).
Take `Cc1ccc(CNc2ncnc3cc(-c4ccc5c(c4)OCO5)ccc23)o1`: the Potency entry is “inactive”.
On to `CN(C)CCNC(=O)c1ccc(Cl)c2cc3ccccc3nc12`, for which the Potency was 18.4 µM (active).
Same read-out and setting: as for `O=C(Cc1cccs1)N1CCCC(c2nc(-c3ccc(S(=O)(=O)N4CCCC4)cc3)no2)C1` (configuration not stated), the figure is 23.1 µM (active); as for `CCOC(=O)N1CCN(C(=O)COc2ccc(Cl)cc2C)CC1`, “inactive”.
Take `O=C(N/N=C/c1cccc(OC(=O)c2ccc([N+](=O)[O-])cc2)c1)c1cccnc1`: the Potency entry was “inactive”.
Same read-out and setting: next, `Cc1c(C(=O)N2CCCC2)oc2c1-c1nn(CC(=O)NCc3ccc(OC(C)C)cc3)cc1CC2`: 20.6 µM (active); `O=C(CCc1ccccc1)NNC(=O)c1ccc(Br)cc1`: “inactive”.
As for `C=CCCC(=O)N1C[C@H]2CON(C)[C@H]2C[C@H]1c1cccc(Nc2ccccc2)c1`, the Potency entry was “inactive”.
Regarding `COc1ccc(N2CCN(C(=O)CCSCc3ccccc3F)CC2)cc1`, the Potency entry was “inactive”.
Consider `CCOc1ccccc1N(CC)C(=O)c1cc2ccc3cccnc3c2[nH]1`, for which the Potency result was “inactive”.
Take `O=C1c2ccccc2[C@@H]2C[C@@H](O)[C@H](Nc3ccccc3Cl)CCN12`: the Potency result was “inactive”.
Consider `CCOC(=O)c1ccccc1C(=O)N1CCOCCOCCOCC1`, for which the Potency entry is “inactive”.
Still for that read-out and setting: next, `Cc1nc(N2CCN(c3ccccn3)CC2)c2c(C)c(C(=O)Nc3ccc(F)c(Cl)c3)sc2n1`: 16.4 µM (active); `COC(=O)CSc1nc2ccccc2c(=O)n1Cc1ccccc1`: “inactive”; `O=C(Nc1ccc(F)cc1)c1ccc(S(=O)(=O)NCc2cccnc2)cc1`: 18.4 µM (active).
On the same count and under the same terms, next, `Cc1cc2nnc(SCC(=O)N3CCN(c4ccccc4)CC3)n2c(N)n1`: “inactive”; `O=C(c1ccc(F)cc1)N1CCCC(c2nc(-c3cccs3)no2)C1` (configuration not stated): “inactive”; `CCN(CCCNC(=O)c1cc(Nc2ccc(OC)cc2)nc2ccccc12)c1cccc(C)c1`: “inactive”.
The same measure, in the same setting: as for `CCCCn1nc(C(=O)Nc2cccc(C(=O)NC3CC3)c2)c2ccccc2c1=O`, the entry is “inactive”; as for `CC1CC2=C(CC1/C=N/NC(N)=S)C(C)(C)CCC2` (configuration not stated), 23.1 µM (active); as for `CC1CC(C)CN(c2oc(-c3ccc(OCc4ccc(Cl)cc4)cc3)nc2C#N)C1` (configuration not stated), “inactive”.
With `O=C(C(Cl)Cl)N1CCN(c2ccccn2)CC1`, the Potency entry was “inactive”.
The same measure, in the same setting: next, `Clc1ccc2c(c1)C1=C(C(c3ccncc3)O2)C(c2ccc(Br)cc2)n2ncnc2N1` (configuration not stated): 13 µM (active).
The same measure, in the same setting: next, `Cc1cccc(Nc2nc(NCCO)nc(N3CCCC3)n2)c1`: “inactive”; `O=C(O)c1ccc(NC(=O)c2ccc(COc3ccc(Cl)cc3)o2)cc1`: “inactive”; `COC(=O)CN(C(=S)Nc1ccc(Cl)cc1)C1CC(=O)N(c2ccc(OC)cc2)C1=O` (configuration not stated): “inactive”.
Still for that read-out and setting: as for `COc1ccc(Cn2c(=O)sc3ccccc32)cc1OC`, the figure is 25.9 µM (active).
As for `Cc1ccc(C(=O)NCCSc2c(C)[nH]c3ccccc23)cc1C`, the activity change, negative = inhibition is -4.57% [at 9.27 µM] (inactive).
As for `CCC1(C)Cc2c(sc3[nH]c(=S)n(Cc4ccccc4)c(=O)c23)CO1` (configuration not stated), the Potency was 16.4 µM (active).
On the same count and under the same terms, as for `O=C(Cn1cc(SCc2ccccc2)c2ccccc21)N1CCCCC1`, the entry is “inactive”; as for `CCCN(CCC)CCCNC(=O)Cn1cc2c(n1)-c1c(oc(C(=O)N3CCCC3)c1C)CC2`, “inactive”.
In the case of `COc1ccccc1CNC(=O)c1ccc(CS(=O)c2ccccc2Cl)o1` (configuration not stated), the Potency result was “inactive”.
On the same count and under the same terms, as for `COc1ccc(/C=N/NS(=O)(=O)c2ccc(NC(C)=O)cc2)cc1`, the entry is “inactive”; as for `Cc1ccc(N2CCN(C3=NC(=O)/C(=C\c4cccs4)S3)CC2)cc1`, “inactive”; as for `CC(=O)N1c2ccc(S(=O)(=O)N3CCC(C(=O)NC4CCCCC4C)CC3)cc2CC1C` (configuration not stated), “inactive”.
Consider `COc1ccc(C(=O)OCC(=O)c2cc(C)n(CC3CCCO3)c2C)cc1[N+](=O)[O-]` (configuration not stated), for which the Potency entry was “inactive”.
For the compound `NC(=O)C1CCN(C(=O)c2ccc(C(F)(F)F)cc2)CC1`, the Potency entry was “inactive”.
`Cc1ccc(C)c(N2CCN(C(=O)CCc3nc(-c4cccc(C(F)(F)F)c4)no3)CC2)c1`: the Potency entry was “inactive”.
In the case of `COc1ccc(N2CCN(S(=O)(=O)c3ccc4c(c3)CC(=O)N4)CC2)cc1`, the activity change, negative = inhibition is -2.13% [at 92.2 µM] (inactive).
With `COc1ccc(CNC(=O)CSCc2nc(-c3ccccc3F)oc2C)cc1`, the Potency entry was “inactive”.
The same measure, in the same setting: next, `Cc1ccc(CNC(=O)c2c(-c3ccccc3)noc2C)cc1`: “inactive”.
